Screens: PubChem, National Center for Advancing Translational Sciences (NCATS)
Pf growth 96h: Primary qHTS for delayed death inhibitors of the malarial parasite plastid, 96 hour incubation; Potency, µM (highest dose often 28.7 µM), without a hit: at the top dose activity change, negative = inhibition, usual class: inhibitors; 320,000 tested, 6.9% active; P. falciparum luciferase reporter growth, 96 h; AID 504834, 2011; note: potency is the fitted concentration of half-maximal effect; % is set by controls: 0 for no effect and ±100 for the full control effect
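Plates of compound plus infected erythrocytes (2% hematocrit, 0.05% parasitemia final) incubate 96 hours, 37 C, 5% CO2. Detection reagent added; reduced luminescence from the parasites' luciferase reporter flags inhibition.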
SARS PLP yeast: qHTS of Yeast-based Assay for SARS-CoV PLP. S. cerevisiae expressing SARS-CoV PLpro, growth rescue. 330,000 tested, 0.19% active. Potency, µM (series often up to 32.9 µM), inactives show at the top dose activity, positive = growth rescue, usual class: activators; calls by dose curve; note: potency is the fitted concentration of half-maximal effect; 0% is about no effect; nearly all actives have a fitted effect of over 55% in size
Cycloheximide cs: Cycloheximide Counterscreen for Small Molecule Inhibitors of Shiga Toxin; cell reporter, cycloheximide protein synthesis inhibition counterscreen; max response, %; 300,000 tested, 12% active; AID 2314, 2010; in the data active = max response mostly above about 13%, no sharp cut-off; inactive = mostly below about 14%; note: read at 38.3 µM for the half of the compounds with a filed dose; 0% is about no effect
NS1 function inh: qHTS Assay for Inhibitors of Influenza NS1 Protein Function; 270,000 tested, 0.4% active; Potency, µM (highest dose often 46.1 µM), without a hit: at the top dose activity, positive = more growth; calls by dose curve; note: potency is the fitted concentration of half-maximal effect; actives are rising curves; nearly all actives have a fitted effect of over 50% in size
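A cell-based growth assay was used: compounds that relieve NS1-induced slow growth of budding yeast raise OD600. Assay medium was yeast nitrogen base with ammonium sulphate and -URA supplement, pH 6.0, with 2% galactose.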
Pf growth 48h: Primary qHTS for delayed death inhibitors of the malarial parasite plastid, 48 hour incubation | 310,000 tested, 5.9% active | Potency, µM (series often up to 28.7 µM), for inactives: at the highest dose activity change, negative = inhibition, most hits filed as inhibitors | AID 504832, 2011 | P. falciparum luciferase growth in erythrocytes, 48 h; note: potency is the fitted concentration of half-maximal effect; % is set by controls: 0 for no effect and ±100 for the full control effect
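Compounds are pin-transferred into medium, infected erythrocytes (2% hematocrit, 0.1% parasitemia final) are added, and plates sit one parasite generation at 37 C in 5% CO2. Detection reagent is then added and luminescence measured.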
Shiga inhibitor: A qHTS for Small Molecule Inhibitors of Shiga Toxin; Vero cells, Shiga toxin protein synthesis inhibition reporter; inhibition, % at 38.7 µM; 290,000 tested, 9.2% active; AID 2315, 2010; in the data active = inhibition mostly above about 28%, no sharp cut-off; inactive = mostly below about 43%; note: 0% is about no effect
Starred values were filed as active, the others as inactive; i = inactive; ? = inconclusive; . = not tested or not shown. A selection: hits, their analogues and other compounds. The true share with any hit is near 21%. Unless noted, calls come from the whole dose curve; as a rule, active = well fitted inhibition curve with a large enough effect; inconclusive = small, poorly fitted or top-dose-only effect, or another doubt; inactive = no such curve, though single readings can be large or run the other way.

SMILES	Pf growth 96h	SARS PLP yeast	Cycloheximide cs	NS1 function inh	Pf growth 48h	Shiga inhibitor
COCCCNC(=S)Nc1cc2oc3ccccc3c2cc1OC	?	0.7%	10.7*	-12.1%	?	17.1
c1ccc(-c2nc3ccccc3s2)nc1	334.9%	7.6%	61.1*	-11.0%	272.7%	76.0*
COc1ccc(-c2n[nH]c3c2CN(C(=O)c2ccc(OC)c(OC)c2)CC3)cc1	11.7µM*	1.5%	-10.2	3.1%	?	-6.8
C=CCSc1n[nH]c(-c2cccs2)n1	28.7%	-1.3%	9.1	-11.2%	88.4%	56.0
O=C1c2ccccc2C(Nc2ccc(Cl)cn2)N1Cc1ccccc1 (stereo unspecified)	?	-27.9%	-3.1	-131.8%	.	-4.7
CCCS(=O)(=O)N1CCC(C(=O)Oc2ccc(OC)cc2)CC1	?	-0.3%	1.4	28.6%	?	-3.2
COc1ccccc1Nc1nnc(SCc2cc(=O)n3ccsc3n2)s1	4.65µM*	-0.3%	27.8	.	?	3.1
COc1ccc(C2=NO[C@@H]3[C@@H]4C[C@@H]([C@H]5C(=O)N(c6ccc7c(c6)OCO7)C(=O)[C@@H]45)[C@H]23)cc1OC	?	2.6%	-4.0	9.5%	-1.7%	-5.5
C[C@H]1CC(C)(C)C[C@@](OCCN2CCCCC2)(c2ccccc2)C1	.	.	.	-15.6%	.	.
Cc1ccc(Cl)c(NC(=O)CCl)c1Cl	11.7µM*	2.4%	2.6	.	?	6.8
CC(C)N1CCc2c(sc(NC(=O)c3ccc(S(=O)(=O)N4CCc5ccccc54)cc3)c2C(N)=O)C1	7.38µM*	0.3%	-1.5	28.7%	4.15µM*	-10.6
CCCC1(c2ccccc2)NC(=O)N(CC(=O)Nc2cc(OC)cc(OC)c2)C1=O (stereo unspecified)	?	-1.3%	-0.7	7.4%	-22.5%	-8.9
CC(C)ON(C(C(=O)NO)C(C)C)S(=O)(=O)c1ccc(-c2ccccc2)cc1 (stereo unspecified)	.	.	-4.3	.	.	32.8
COc1ccc(CCNC(=O)C2CCC(=O)N(CC3CCCCC3)C2)cc1 (stereo unspecified)	43.6%	1.7%	-0.3	-2.6%	?	-6.1
[O-][n+]1onc2c1CCC(=N/O)/C2=N\Nc1ccccc1	4.65µM*	2.2%	19.4*	9.3%	7.38µM*	55.3
O=C(OCC(=O)N1CCN(C(=O)c2ccco2)CC1)c1ccccc1OCc1ccccc1	11.7µM*	7.0%	-1.3	-70.3%	-8.3%	17.6
COC(=O)c1cn(NC(=O)c2ccccc2[N+](=O)[O-])c(=O)c2ccccc12	-25.9%	0.1%	-4.2	.	-15.0%	-1.9
O=C1c2ccccc2NC(c2ccccc2Cl)N1N=C1CCCCCC1 (stereo unspecified)	-9.2%	-15.0%	37.4*	7.1%	96.6%	89.1*
Cc1ccc(/C=C/C(=O)NCCc2ccccc2)o1	?	-7.1%	40.5*	-16.2%	83.0%	77.2*
CCOc1ccc(CCNC(=O)c2ccc(Cl)c(S(=O)(=O)N3CCOCC3)c2)cc1OCC	?	5.0%	.	.	11.7µM*	.
CNC(=S)Nc1ccc(-c2nc3ccc(C)cc3s2)cc1	i	-0.9%	30.1*	10.4%	i	95.1*
Cc1cccc(OCCSc2nc3ccccc3n2CC(=O)O)c1	?	0.1%	1.8	3.9%	11.1%	.
COc1cnn(-c2ccc(C)cc2)c(=O)c1Br	404.2%	3.7%	39.3*	.	124.7%	61.1
CCOc1ccc(NC(=O)N2CCN(c3nc4ccccc4s3)CC2)cc1	.	-7.7%	1.1	-6.9%	?	22.8
COc1ccc(S(=O)(=O)N(CCO)c2ccccc2CN(C)CC=Cc2ccc(Cl)cc2)cc1	.	.	3.8	.	.	-3.7
COc1ccc(-c2nnc(SCC(=O)N(Cc3ccccc3)C(C)(C)C)o2)cc1OC	.	1.2%	2.1	-64.5%	11.7µM*	-11.5
COc1cc2c(cc1OC)CN(C(=O)CCOc1ccccc1C)CC2	-1.7%	1.4%	-2.3	-15.5%	1.7%	-10.7
